Where a name gives a salt, the structure may show the parent alone. Values without a mark were called inactive.

One assay concerns WPMY1-ACTB-RAB5A. Description: phenotypically active (imaging signature differs from DMSO and reproducible) at any of 0.3-9 uM (binary (1 = active, 0 = inactive)); higher = active. The note with it: treatment time: 24 h. The essentials:
(§1)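 After 24 h at 0.3, 1, 3 or 9 µM, with four wells per treatment, fifteen gene-edited A549, HepG2 and WPMY1 reporter lines carrying BFP, GFP and RFP/FusionRed were imaged live. Each well's live-cell features were expressed relative to solvent control wells. Deviation required ≥3 of 4 wells past the 95th percentile of control Euclidean distances, and reproducibility a median replicate Pearson correlation over the 95th percentile of non-replicates. Phenotypic activity rested on both.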
Take `O=C1c2c(O)cccc2Cc2cccc(O)c21` [anthralin]: the phenotypically active was 1 (active).

On to `COc1cc2c(cc1OC)-c1c/c(=N/c3c(C)cc(C)cc3C)n(C)c(=O)n1CC2` [Trequinsin hydrochloride], for which the phenotypically active was 1 (active).

For the compound `O=C(Nc1ccncc1)c1cc([N+](=O)[O-])ccc1Cl`, the phenotypically active is 0.

As for `Nc1ncnc2c1c(-c1ccc(Oc3ccccc3)cc1)nn2C1CCCC1`, the phenotypically active was 0.

With `O=C(Nc1ccc(CN2CCOCC2)cc1)c1ccc(-c2cccc(Cl)c2)o1`, the phenotypically active was 0.

For `O=C(/C=C/c1ccc2ccccc2n1)c1ccncc1`, the phenotypically active is 1 (active).

On to `CNCC[C@H](Oc1cccc2ccccc12)c1cccs1` [duloxetine], for which the phenotypically active was 0.

With `CNC(=O)c1cc(Oc2ccc(NC(=O)Nc3ccc(Cl)c(C(F)(F)F)c3)c(F)c2)ccn1` [regorafenib], the phenotypically active is 0.

As for `NC(=O)[C@@H](CCC(F)(F)F)N(Cc1ccc(-c2ncon2)cc1F)S(=O)(=O)c1ccc(Cl)cc1` [avagacestat], the phenotypically active was 0.

Consider `CCC(C)(C)C(=O)O[C@H]1C[C@@H](C)C=C2C=C[C@H](C)[C@H](CC[C@@H]3C[C@@H](O)CC(=O)O3)[C@H]21` [Simvastatin], for which the phenotypically active was 1 (active).

`Nc1cc(N)c(N)cc1N` [FAK Inhibitor 14]: the phenotypically active was 1 (active).

As to `Cc1ccc(S(=O)(=O)c2ccc([N+](=O)[O-])o2)cc1`, the phenotypically active is 1 (active).

As to `Fc1ccccc1Nc1nc2nonc2nc1Nc1ccccc1F`, the phenotypically active is 1 (active).

For the compound `Cc1ccc(O)c([C@H](CCN(C(C)C)C(C)C)c2ccccc2)c1` [Tolterodine L-tartrate], the phenotypically active is 0.

Take `O=c1cc(-c2ccccc2)oc2cc(O)cc(O)c12` [Chrysin]: the phenotypically active was 0.

On to `COc1cc2nccc(Oc3ccc(NC(=O)C4(C(=O)Nc5ccc(F)cc5)CC4)cc3)c2cc1OC`, for which the phenotypically active is 1 (active).

Turning to `CC(C)c1nc(CN(C)C(=O)N[C@H](C(=O)N[C@@H](Cc2ccccc2)C[C@H](O)[C@H](Cc2ccccc2)NC(=O)OCc2cncs2)C(C)C)cs1` [ritonavir], the phenotypically active was 0.

Turning to `CC[C@H](CO)Nc1nc(Nc2cccc(-c3ccccn3)c2)c2ncn(C(C)C)c2n1` [(R)-DRF053 dihydrochloride], the phenotypically active is 0.

Regarding `CN1c2ccc([N+](=O)[O-])cc2N=C(c2ccc(C(=O)O)cc2)c2cc3c(cc21)C(C)(C)CCC3(C)C`, the phenotypically active was 0.

Take `COc1ccc(CCc2nc3cc(-c4c(C)noc4C)ccc3n2C[C@H](C)N2CCOCC2)cc1Cl`: the phenotypically active is 1 (active).

For the compound `CCOC(=O)c1c2c3c(cccc3[nH]c1=O)C(=O)c1ccccc1-2`, the phenotypically active is 0.

`CCN1/C(=C/C(C)=O)Sc2ccc(O)cc21`: the phenotypically active was 1 (active).

Take `CC(C)(C)n1nc(-c2ccc(Cl)cc2)c2c(N)ncnc21`: the phenotypically active was 0.

On to `O=S(=O)(c1cccc2cnccc12)N1CCNCC1`, for which the phenotypically active is 1 (active).

Turning to `CC(C)c1c(C(=O)Nc2ccccc2)c(-c2ccccc2)c(-c2ccc(F)cc2)n1CC[C@@H](O)C[C@@H](O)CC(=O)O` [atorvastatin], the phenotypically active is 1 (active).

For another assay, the system named is WPMY1-CANX-COX4. The assay is described as above. The note with it: treatment time: 24 h. The essentials:
as §1
`O=C(CCCCCCC(=O)Nc1ccc([C@H]2O[C@@H](CSc3nc(-c4ccccc4)c(-c4ccccc4)o3)C[C@@H](c3ccc(CO)cc3)O2)cc1)NO` [Tubacin]: the phenotypically active was 1 (active).

With `CC1CNCCN1S(=O)(=O)c1cccc2cnccc12` (centres undefined) [H-7 dihydrochloride], the phenotypically active is 1 (active).

With `COc1cc(OC)c2c(=O)[nH]c(-c3cc(C)c(OCCO)c(C)c3)nc2c1` [apabetalone], the phenotypically active was 0.

Turning to `CC1(CN2CCC(n3c(=O)[nH]c4ccccc43)CC2)OCc2ccccc2-n2cccc21` (centres undefined), the phenotypically active is 0.

`N#Cc1ccc2ncnc(NCCc3ccccc3)c2c1` [Senexin A]: the phenotypically active is 1 (active).

In the case of `Nc1ccc(N=Nc2ccccc2)c(N)n1` [phenazopyridine], the phenotypically active is 0.

With `O=C(CCCCCCC(=O)NO)NO`, the phenotypically active is 0.

For `CC(C)(C)c1ccc(C(O)CCCN2CCC(C(O)(c3ccccc3)c3ccccc3)CC2)cc1` (centres undefined) [terfenadine], the phenotypically active is 0.

With `COc1ccccc1C(=O)Nc1cc2c(cc1N1CCCC1)n(C)c(=O)n2C`, the phenotypically active is 0.

`CCC(=O)N1CCOc2c(cc(-c3ccc(OC)c(OC)c3)cc2OC[C@H]2CCCN(C)C2)C1`: the phenotypically active was 1 (active).

For `CCc1nc(-c2cccc(C)c2)c(-c2ccnc(NC(=O)c3ccccc3)c2)s1`, the phenotypically active was 0.

In the case of `Cc1ccc(S(=O)(=O)n2c(N)nc3ccccc32)cc1`, the phenotypically active is 0.

In the case of `Cc1ccc(NC(=O)c2cccc(C(C)(C)C#N)c2)cc1Nc1ccc2ncn(C)c(=O)c2c1`, the phenotypically active was 1 (active).

As to `Cn1cc(-c2cnc3ccc4ccc(CS(=O)(=O)NCc5ccccn5)cc4c(=O)c3c2)cn1`, the phenotypically active is 1 (active).

Regarding `O=C1c2c(O)cccc2Cc2cccc(O)c21` [anthralin], the phenotypically active was 0.

Take `COc1cc2c(cc1OC)-c1c/c(=N/c3c(C)cc(C)cc3C)n(C)c(=O)n1CC2` [Trequinsin hydrochloride]: the phenotypically active was 1 (active).

For `O=C(Nc1ccncc1)c1cc([N+](=O)[O-])ccc1Cl`, the phenotypically active was 1 (active).

On to `Nc1ncnc2c1c(-c1ccc(Oc3ccccc3)cc1)nn2C1CCCC1`, for which the phenotypically active was 0.

Regarding `O=C(Nc1ccc(CN2CCOCC2)cc1)c1ccc(-c2cccc(Cl)c2)o1`, the phenotypically active was 0.

In the case of `O=C(/C=C/c1ccc2ccccc2n1)c1ccncc1`, the phenotypically active was 0.

On to `CNCC[C@H](Oc1cccc2ccccc12)c1cccs1` [duloxetine], for which the phenotypically active is 0.

`CNC(=O)c1cc(Oc2ccc(NC(=O)Nc3ccc(Cl)c(C(F)(F)F)c3)c(F)c2)ccn1` [regorafenib]: the phenotypically active was 0.

`NC(=O)[C@@H](CCC(F)(F)F)N(Cc1ccc(-c2ncon2)cc1F)S(=O)(=O)c1ccc(Cl)cc1` [avagacestat]: the phenotypically active is 0.

With `CCC(C)(C)C(=O)O[C@H]1C[C@@H](C)C=C2C=C[C@H](C)[C@H](CC[C@@H]3C[C@@H](O)CC(=O)O3)[C@H]21` [Simvastatin], the phenotypically active was 1 (active).

Consider `Nc1cc(N)c(N)cc1N` [FAK Inhibitor 14], for which the phenotypically active was 1 (active).

In the case of `Cc1ccc(S(=O)(=O)c2ccc([N+](=O)[O-])o2)cc1`, the phenotypically active was 1 (active).

Regarding `Fc1ccccc1Nc1nc2nonc2nc1Nc1ccccc1F`, the phenotypically active is 1 (active).

For the compound `Cc1ccc(O)c([C@H](CCN(C(C)C)C(C)C)c2ccccc2)c1` [Tolterodine L-tartrate], the phenotypically active is 0.

Turning to `O=c1cc(-c2ccccc2)oc2cc(O)cc(O)c12` [Chrysin], the phenotypically active is 1 (active).

As to `COc1cc2nccc(Oc3ccc(NC(=O)C4(C(=O)Nc5ccc(F)cc5)CC4)cc3)c2cc1OC`, the phenotypically active was 0.

For the compound `CC(C)c1nc(CN(C)C(=O)N[C@H](C(=O)N[C@@H](Cc2ccccc2)C[C@H](O)[C@H](Cc2ccccc2)NC(=O)OCc2cncs2)C(C)C)cs1` [ritonavir], the phenotypically active is 0.

Turning to `CC[C@H](CO)Nc1nc(Nc2cccc(-c3ccccn3)c2)c2ncn(C(C)C)c2n1` [(R)-DRF053 dihydrochloride], the phenotypically active is 1 (active).

With `CN1c2ccc([N+](=O)[O-])cc2N=C(c2ccc(C(=O)O)cc2)c2cc3c(cc21)C(C)(C)CCC3(C)C`, the phenotypically active was 0.

As to `COc1ccc(CCc2nc3cc(-c4c(C)noc4C)ccc3n2C[C@H](C)N2CCOCC2)cc1Cl`, the phenotypically active is 0.

As for `CCOC(=O)c1c2c3c(cccc3[nH]c1=O)C(=O)c1ccccc1-2`, the phenotypically active is 0.

For the compound `CCN1/C(=C/C(C)=O)Sc2ccc(O)cc21`, the phenotypically active is 0.

For the compound `CC(C)(C)n1nc(-c2ccc(Cl)cc2)c2c(N)ncnc21`, the phenotypically active is 0.

For the compound `O=S(=O)(c1cccc2cnccc12)N1CCNCC1`, the phenotypically active was 1 (active).

Consider `CC(C)c1c(C(=O)Nc2ccccc2)c(-c2ccccc2)c(-c2ccc(F)cc2)n1CC[C@@H](O)C[C@@H](O)CC(=O)O` [atorvastatin], for which the phenotypically active was 1 (active).

These data come from the supplement of paper PMC7411054.
